{"source": "the supplement of paper PMC3545927", "target": "furin, P09958", "sequence (P09958 whole entry, the tested form may be a part)": "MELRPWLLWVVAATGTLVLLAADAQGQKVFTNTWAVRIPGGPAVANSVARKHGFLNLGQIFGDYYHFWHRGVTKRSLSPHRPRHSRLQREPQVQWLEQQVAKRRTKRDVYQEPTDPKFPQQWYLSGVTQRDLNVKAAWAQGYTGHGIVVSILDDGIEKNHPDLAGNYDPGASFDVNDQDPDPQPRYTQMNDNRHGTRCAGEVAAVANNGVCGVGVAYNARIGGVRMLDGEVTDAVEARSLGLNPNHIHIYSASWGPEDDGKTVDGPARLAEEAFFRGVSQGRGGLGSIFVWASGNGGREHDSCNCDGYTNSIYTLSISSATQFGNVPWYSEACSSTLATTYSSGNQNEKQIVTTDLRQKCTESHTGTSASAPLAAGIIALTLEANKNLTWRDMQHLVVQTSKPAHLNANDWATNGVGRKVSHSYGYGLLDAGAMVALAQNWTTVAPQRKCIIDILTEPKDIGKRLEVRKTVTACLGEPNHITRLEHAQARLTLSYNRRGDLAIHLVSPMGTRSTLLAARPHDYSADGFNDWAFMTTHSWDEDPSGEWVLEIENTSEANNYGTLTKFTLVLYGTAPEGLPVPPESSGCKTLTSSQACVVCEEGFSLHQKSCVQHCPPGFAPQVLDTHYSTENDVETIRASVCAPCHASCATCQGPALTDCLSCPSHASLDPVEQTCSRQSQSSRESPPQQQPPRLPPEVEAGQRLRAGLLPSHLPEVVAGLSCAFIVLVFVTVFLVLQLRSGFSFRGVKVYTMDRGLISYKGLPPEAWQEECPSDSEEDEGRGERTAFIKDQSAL", "experiment": "furin cleavage Z-score vs untreated control; higher = more cleavage, active = 3.5 or more, inactive = 1 or less, 8 variable residues between constant flanks", "method": "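Multiplexed peptide-cDNA fusion cleavage assay. 8-mer variable peptides flanked by constant Cys-Ala (N-term) and Ala-Gly-Asn-Ala-Ser-Ala-Ser-Ala (C-term) and conjugated to a cDNA oligonucleotide were bead-immobilised via the N-terminus. They were treated with purified furin at a 1:10 enzyme:substrate ratio in 50 mM HEPES pH 7.5, 1 mM CaCl2, 100 mM NaCl for 7.5, 15 or 30 min. Released cDNA was counted by next-generation sequencing, and log counts versus no-furin controls were lowess-adjusted and converted to robust Z-scores.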", "note": "This is one part of the list. The true hit rate is not given."}
{"sequence": "CADGPDGPEEAGNASASA", "note": "[CS6]", "values": [{"measurement": "furin cleavage Z-score", "setting": "7.5 min", "result": "-0.625 (inactive)"}, {"measurement": "furin cleavage Z-score", "setting": "15 min", "result": "-0.697 (inactive)"}, {"measurement": "furin cleavage Z-score", "setting": "30 min", "result": "0.000165 (inactive)"}]}
{"sequence": "CAVSVIPTSGAGNASASA", "note": "[HC872]", "values": [{"measurement": "furin cleavage Z-score", "setting": "7.5 min", "result": "-1.15 (inactive)"}, {"measurement": "furin cleavage Z-score", "setting": "15 min", "result": "-1.43 (inactive)"}, {"measurement": "furin cleavage Z-score", "setting": "30 min", "result": "-0.759 (inactive)"}]}
{"sequence": "CALALLSCLTAGNASASA", "note": "[HC250]", "values": [{"measurement": "furin cleavage Z-score", "setting": "7.5 min", "result": "0.23 (inactive)"}, {"measurement": "furin cleavage Z-score", "setting": "15 min", "result": "0.192 (inactive)"}, {"measurement": "furin cleavage Z-score", "setting": "30 min", "result": "0.0802 (inactive)"}]}
{"sequence": "CADAAARVTAAGNASASA", "note": "[HC1130]", "values": [{"measurement": "furin cleavage Z-score", "setting": "7.5 min", "result": "-0.857 (inactive)"}, {"measurement": "furin cleavage Z-score", "setting": "15 min", "result": "-0.374 (inactive)"}, {"measurement": "furin cleavage Z-score", "setting": "30 min", "result": "-0.0041 (inactive)"}]}
{"sequence": "CAASIRHARFAGNASASA", "note": "[FS-580]", "values": [{"measurement": "furin cleavage Z-score", "setting": "7.5 min", "result": "4.24 (active)"}, {"measurement": "furin cleavage Z-score", "setting": "15 min", "result": "6.42 (active)"}, {"measurement": "furin cleavage Z-score", "setting": "30 min", "result": "7.16 (active)"}]}
{"sequence": "CASCQRRTRFAGNASASA", "note": "[FS-379]", "values": [{"measurement": "furin cleavage Z-score", "setting": "7.5 min", "result": "-0.682 (inactive)"}, {"measurement": "furin cleavage Z-score", "setting": "15 min", "result": 1.81}, {"measurement": "furin cleavage Z-score", "setting": "30 min", "result": 2.4}]}
{"sequence": "CADAARVARFAGNASASA", "note": "[FS-220]", "values": [{"measurement": "furin cleavage Z-score", "setting": "7.5 min", "result": 1.88}, {"measurement": "furin cleavage Z-score", "setting": "15 min", "result": 3.12}, {"measurement": "furin cleavage Z-score", "setting": "30 min", "result": "3.56 (active)"}]}
{"sequence": "CAAGHAVGIFAGNASASA", "note": "[HC747]", "values": [{"measurement": "furin cleavage Z-score", "setting": "7.5 min", "result": "0.991 (inactive)"}, {"measurement": "furin cleavage Z-score", "setting": "15 min", "result": "-0.922 (inactive)"}, {"measurement": "furin cleavage Z-score", "setting": "30 min", "result": "-0.149 (inactive)"}]}
{"sequence": "CAASHRSTRFAGNASASA", "note": "[FS-1309]", "values": [{"measurement": "furin cleavage Z-score", "setting": "7.5 min", "result": "0.749 (inactive)"}, {"measurement": "furin cleavage Z-score", "setting": "15 min", "result": 3.07}, {"measurement": "furin cleavage Z-score", "setting": "30 min", "result": "5.05 (active)"}]}
{"sequence": "CAASPRVARFAGNASASA", "note": "[FS-1586]", "values": [{"measurement": "furin cleavage Z-score", "setting": "7.5 min", "result": "7.18 (active)"}, {"measurement": "furin cleavage Z-score", "setting": "15 min", "result": "7.05 (active)"}, {"measurement": "furin cleavage Z-score", "setting": "30 min", "result": "9.24 (active)"}]}
{"sequence": "CAEVTCHRPSAGNASASA", "note": "[HC2358]", "values": [{"measurement": "furin cleavage Z-score", "setting": "7.5 min", "result": "0.503 (inactive)"}, {"measurement": "furin cleavage Z-score", "setting": "15 min", "result": 1.09}, {"measurement": "furin cleavage Z-score", "setting": "30 min", "result": "-0.419 (inactive)"}]}
{"sequence": "CASTPCSCHLAGNASASA", "note": "[HC2540]", "values": [{"measurement": "furin cleavage Z-score", "setting": "7.5 min", "result": "-2.32 (inactive)"}, {"measurement": "furin cleavage Z-score", "setting": "15 min", "result": "-0.121 (inactive)"}, {"measurement": "furin cleavage Z-score", "setting": "30 min", "result": "-0.978 (inactive)"}]}
